Sampled rows, rich in hits. Any-hit rate of the full collection: about 8.3%.
Chronic BCR inh – qHTS Assay to Find Inhibitors of Chronic Active B-Cell Receptor Signaling; 340,000 tested, 0.05% active; ABC-DLBCL IkBa-CBG/CBR reporter, luminescence ratio, 4 h; Potency, µM (top dose mostly 46.1 µM), for the others: at the highest dose activity change, negative = inhibition, most hits filed as inhibitors; AID 493014, 2011; active = well fitted inhibition curve with a large enough effect in the signal ratio, with a control signal flat, not every such curve was filed as active; inconclusive = small, poorly fitted or top-dose-only effect, or effect the other way, or a change in a side signal; the % refers to the signal ratio;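 also: potency is read from the fitted curve at half-maximal effect; plate controls were basal doxycycline-induced cells for no effect and cells given 10 µM MG132 for full effect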
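Compounds up to 46 uM were incubated four hours with TMD8 cells whose green CBG68 luciferase is fused to IkappaBalpha; red CBR luminescence normalised the signal, and concentration-effect curves were fitted to fusion, red and ratio data.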
Giardia killer – Small Molecules that selectively kill Giardia lamblia: qHTS. activity change, % at 7.66 µM, hits read low. Giardia lamblia trophozoite viability. 340,000 tested, 0.15% active; in the data active = activity change below about -80%; inconclusive = between about -30% and that limit;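 also: parasites exposed to compound for two days anaerobically before the ATP read; % is scaled to controls: 0 for no effect and ±100 for the full control effect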
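Media and compound were dispensed first, then trophozoites at 100 cells/well; plates sat 48 hrs at 37 deg C without oxygen before ATP luminescence reagent was added and read after 15-30 min at room temperature.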
VP16 counter – VP16 counterscreen qHTS for inhibitors of ROR gamma transcriptional activity; 310,000 tested, 3.5% active; Potency, µM (top dose mostly 53.6 µM), without a hit: top-dose activity, negative = inhibition, hits mostly inhibitors; Drosophila S2 Gal4-VP16 UAS-luciferase, luminescence, 20 h; AID 2546, 2010;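 also: Gal4-VP16 expression switched on by copper sulfate through the metallothionein promoter; potency is read from the fitted curve at half-maximal effect; % is scaled to controls: 0 for no effect and ±100 for the full control effect; nearly all actives have a fitted effect of over 50% in size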
RORg inh – qHTS for inhibitors of ROR gamma transcriptional activity. Nuclear receptor ROR-gamma (Mus musculus), P51450. Drosophila S2 Gal4-RORgamma UAS-luciferase reporter, 20 h. Potency, µM (highest dose often 53.6 µM), inactives show at the highest dose activity change, negative = inhibition, hits mostly inhibitors. 310,000 tested, 5.4% active. AID 2551, 2010; also: potency is read from the fitted curve at half-maximal effect; % is scaled to controls: 0 for no effect and ±100 for the full control effect; nearly all actives have a fitted effect of over 60% in size
Target sequence (P51450 whole entry, looked up, the tested form may be a part): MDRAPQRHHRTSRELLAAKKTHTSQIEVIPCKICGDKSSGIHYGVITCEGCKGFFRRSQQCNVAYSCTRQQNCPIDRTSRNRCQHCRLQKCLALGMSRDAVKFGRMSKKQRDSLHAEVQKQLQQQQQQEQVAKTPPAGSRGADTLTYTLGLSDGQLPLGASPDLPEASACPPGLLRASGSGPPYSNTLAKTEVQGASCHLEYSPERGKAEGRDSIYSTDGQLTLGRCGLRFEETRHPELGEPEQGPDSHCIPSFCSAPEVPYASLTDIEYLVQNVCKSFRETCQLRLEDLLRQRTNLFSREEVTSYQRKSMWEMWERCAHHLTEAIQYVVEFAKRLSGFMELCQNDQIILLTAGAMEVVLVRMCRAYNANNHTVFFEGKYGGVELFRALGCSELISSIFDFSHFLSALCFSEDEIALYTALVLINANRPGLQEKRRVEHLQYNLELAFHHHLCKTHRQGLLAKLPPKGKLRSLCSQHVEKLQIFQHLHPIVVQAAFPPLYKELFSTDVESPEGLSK
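ROR gamma transcriptional activity was tracked as Gal4-UAS luciferase output in stably transfected Drosophila Schneider cells, with compound added 1 hr before 700 uM copper sulfate induction and a 20 hr ambient-temperature incubation.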
MCF10A rereplic – A quantitative high throughput screen for small molecules that induce DNA re-replication in MCF 10a normal breast cells | MCF 10A DNA re-replication, Hoechst nuclear intensity, 48 h | Potency, µM (series often up to 46.1 µM), for inactives: at the top dose activity, positive = re-replication, usual class: activators | 350,000 tested, 2.9% active | AID 624296, 2012; also: potency is read from the fitted curve at half-maximal effect; % of control where 0% means no effect; nearly all actives have a fitted effect of over 50% in size
SW480 rereplic – A quantitative high throughput screen for small molecules that induce DNA re-replication in SW480 colon adenocarcinoma cells; SW480 DNA re-replication, Hoechst DNA content imaging, 48 h; Potency, µM (top dose mostly 46.1 µM), inactives show top-dose re-replication activation, actives largely listed as activators; 340,000 tested, 1.8% active; AID 624297, 2012; also: potency is read from the fitted curve at half-maximal effect; % of control where 0% means no effect; nearly all actives have a fitted effect of over 55% in size
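Readout is total intensity of Hoechst-stained nuclei, excited at 405 nm and collected at 500-530 nm. Compound treatment lasted 48 hr at 37 C in 5% CO2 before staining.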
An asterisk follows results filed as active; ? = inconclusive; . = not tested or not shown; [ ] = remark or other dose. Unless noted, calls follow the shape of the dose curve; as a rule, active = well fitted curve in the direction sought with a large enough effect; inconclusive = small, poorly fitted or top-dose-only effect, or another doubt; inactive = no such curve, though single readings can be large; an effect the other way counts as inactive or inconclusive.

SMILES	Chronic BCR inh	Giardia killer	VP16 counter	RORg inh	MCF10A rereplic	SW480 rereplic
CN(CC[C@@H](Oc1ccc(C(F)(F)F)cc1)c1ccccc1)CC(=O)O	.	.	0%	-2%	.	.
Cc1cccc2c1cnn2C(=O)Nc1ccccc1Cl	4%	-2	4%	8%	-22%	-4%
COc1ccc(CCNC(=O)c2ccc(CS(=O)Cc3ccc(C)cc3)o2)cc1OC (centres undefined)	-2%	-4	-6%	8%	1%	-21%
COc1ccc(NC(=O)C23CCC(C)(C(=O)O2)C3(C)C)cc1 (centres undefined)	5%	-6	-9%	4%	0.52µM*	5.2µM*
COc1cc(-c2ccc3c(=O)c4ccccc4n(C)c3c2)cc(OC)c1OC	?	-18	-23%	?	?	13µM*
Cc1nn(Cc2ccccc2Cl)c(C)c1NC(=O)c1ccn(C)n1	3%	-2	-2%	35%	-20%	-79%
COc1cc2sc(-c3ccc(S(C)(=O)=O)cc3)c(C(=O)NCc3ccc(C)o3)c2cc1OC	-7%	8	.	.	21%	-4%
CCOC(=O)/C(=C\c1cccnc1)C(=O)c1cc(C(C)=O)c(Nc2ccccc2)s1	?	-17	4.5µM*	3.5µM*	2.9µM*	3.7µM*
COc1cc(CNC(C)(C)CO)cc(Br)c1OCc1ccc(Cl)cc1Cl	-19%	-4	?	-26%	18µM*	18%
Cc1cc(C(=O)NNS(=O)(=O)c2cccc(Cl)c2)nn1C(C)(C)C	-13%	?	-10%	11%	2%	0%
CS(=O)(=O)c1ccc(-c2csc(-c3cccnc3)n2)cc1	?	21	4%	14%	-2%	-16%
O=C(Nc1ccc(NC(=O)C2CC2)cn1)c1ccccc1	?	?	0.1µM*	13µM*	-1%	-13%
COc1ccc(N=C(NN)c2ccc3ccccc3n2)cc1	?	9	?	10µM*	?	-7%
Cc1sc(NC(=O)c2ccc(=O)n(C)n2)nc1-c1ccccc1	-27%	14	-19%	-16%	23µM*	-87%
CCS(=O)(=O)N1Cc2ccccc2CC1C(=O)Nc1nc2ccc(C)cc2s1 (centres undefined)	7%	5	?	1.3µM*	9%	-215%
Cc1ccc(C(=O)N/N=C2\CC3CC=CC23)c(C)c1 (centres undefined)	?	9	1%	-27%	-3%	-105%
O=c1[nH]c(=O)c2nc(-c3ccc(Cl)cc3)cnc2[nH]1	?	-21	0%	28%	-29%	?
CC1(C)Cc2c(cnn2-c2ccccc2)C(NC(=O)c2ccc[n+]([O-])c2)C1 (centres undefined)	-2%	9	0%	21%	1%	2%
CC(=O)N1CCN(Cc2nc3cc([N+](=O)[O-])ccc3n2C)CC1	?	4	8%	1%	0%	2.9µM*
COc1cccc(OC)c1C(=O)OCC(=O)NC1CCCCCC1	?	8	.	.	1%	-2%
CCOc1ccc(NC(=O)CSc2ccccc2N)cc1	2%	-2	8%	15%	1%	1%
COc1cc(OC)c2c(-c3cccc(-c4ccc(N(C)C)cc4)c3)cc(=O)oc2c1	?	-7	-12%	-5%	?	4.1µM*
O=C(O)c1ccc(/C=C2\COc3ccccc3C2=O)cc1	?	-2	6.3µM*	7.1µM*	?	2%
CC(=O)N1CCc2cc(N=NC3=C(O)CC(C)(C)CC3=O)ccc21	-3%	0	?	?	-3%	-55%
CCCn1c(NC(=O)c2ccc(C)cc2)nc2ccccc21	?	16	0.63µM*	2.2µM*	?	?
SMILES	Chronic BCR inh	Giardia killer	VP16 counter	RORg inh	MCF10A rereplic	SW480 rereplic
CCCOc1c(Br)cc(C2C3=C(CCCC3=O)N(CC)C3=C2C(=O)CCC3)cc1OC	-2%	-19	4%	4%	?	16µM*
C/C=C1\COC(C(=O)NC)(C(F)(F)F)C=C1C=C1CCCCC1 (centres undefined)	.	6	?	?	.	.
Cc1cc(C)cc(NC(=S)N=Nc2c(O)n(C)c3ccc(S(=O)(=O)N4CCOCC4)cc23)c1	?	22	-90%	?	-5%	?
CCOC(=O)c1nc(-c2ccc(OC)c(OC)c2)no1	-1%	-4	3%	0%	-1%	-22%
Cc1cc(OCC(=O)Nc2ccc(F)c(F)c2)nc(C(C)C)n1	4%	4	16%	9%	?	23µM*
O=C(N/N=C/c1ccco1)c1cc(-c2ccncc2)nc2ccccc12	?	13	.	.	?	16µM*
O=C(Cn1nnc(-c2ccccc2Cl)n1)N/N=C/c1ccc(-c2cccc(Cl)c2)o1	-16%	4	6.3µM*	7.1µM*	?	4%
CCCn1c(=S)[nH]c2cc(C(=O)N3CCc4ccccc43)ccc2c1=O	1%	7	3.5µM*	2.8µM*	?	-8%
COc1cccc(Cn2c(=O)c(-c3cn(C)c4ccccc34)nc3cnc(OC)nc32)c1	.	.	5%	-18%	.	.
CC1(C)NC(=O)N(CC(=O)OCC(=O)Nc2c(Br)cc([N+](=O)[O-])cc2Br)C1=O	.	0	.	.	-2%	12%
FC(F)(F)c1cc(-c2cccs2)nc2cc(-c3ccccc3)nn12	-6%	-18	10%	14%	16µM*	?
Cc1ccc2nc(-c3cccc(-c4cccc(Cl)c4)c3)c(NCc3ccccc3)n2c1	5%	-17	.	.	7.3µM*	22%[9.22 µM]
O=C(Nc1ccc(O)c(-c2nc3ccccc3s2)c1)c1cc(=O)c2ccccc2o1	-2%	-4	1%	0%	?	-2%
CCOc1ccc(-n2c(C)cc(C(=O)CCl)c2C)cc1	?	1	1%	?	12µM*	9.2µM*
CCOc1cc2[nH]c(=S)n(Cc3ccc(C)o3)c(=O)c2cc1OCC	-2%	-14	11µM*	7.1µM*	?	?
C[C@@]12C(=O)OC(=O)[C@@]1(C)C1CCC2O1	.	.	5µM*	14µM*	.	.
CCN(CC)CCCNc1oc(-c2ccc(OC)cc2)nc1C#N	14%	.	.	.	.	.
O=C(COC(=O)Cc1ccc(F)cc1)NC1CCCCC1	0%	5	.	.	-4%	-3%
O=C(CSc1nnc2ccc(-c3cccnc3)nn12)Nc1ccccc1F	1%	8	.	.	0%	-13%
